Source: PubChem (The Scripps Research Institute Molecular Screening Center)
PKA-R1A activ – activators of PKA-R1A holoenzyme, primary screen, biochemical, fluorescence polarization, Cy5-IP20, bovine R1A, mouse PKAc. cAMP-dependent protein kinase type I-alpha regulatory subunit (Bos taurus) + …. PKA-R1A dissociation; scaled: DMSO 0%, 113 µM cGMP 100%. activation, % at 11.4 µM. 0.083% of 340,000 active;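 active = percent activation above the mean of all tested compounds plus 3 SD, cut at about 19% in these data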;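 also: higher means more PKAc released from R1A so a rise in polarization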
PKA-R2B activ – activators of PKA-R2B holoenzyme, primary screen, biochemical, fluorescence polarization, Cy5-IP20, human; cAMP-dependent protein kinase catalytic subunit beta (Homo sapiens) + cAMP-dependent …; 0.079% of 340,000 active; activation, % at 11.4 µM; PKA-R2B holoenzyme dissociation; R2B truncated from residue 108, S112A mutant; 0% DMSO only, 100% 113 µM cGMP;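 active = activation above a cutoff set at the mean over all compounds plus 3 SD, cut at about 18% in these data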;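 also: higher means more holoenzyme dissociation and a rise in polarization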
Target sequence (P31323 whole entry, looked up, other chains not shown, the tested form may be a part): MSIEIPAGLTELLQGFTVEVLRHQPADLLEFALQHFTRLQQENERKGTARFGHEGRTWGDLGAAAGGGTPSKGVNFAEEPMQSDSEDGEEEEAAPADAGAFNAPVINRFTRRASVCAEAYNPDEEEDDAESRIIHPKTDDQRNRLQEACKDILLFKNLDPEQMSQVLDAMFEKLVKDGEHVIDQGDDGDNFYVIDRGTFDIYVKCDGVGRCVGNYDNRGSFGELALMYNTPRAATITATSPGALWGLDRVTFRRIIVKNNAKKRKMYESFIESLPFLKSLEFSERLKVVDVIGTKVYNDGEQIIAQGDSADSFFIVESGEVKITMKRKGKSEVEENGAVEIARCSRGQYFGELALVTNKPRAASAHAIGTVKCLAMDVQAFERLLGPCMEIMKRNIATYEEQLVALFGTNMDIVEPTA
PAFAH2 inh – PAFAH2 enzyme inhibitors, primary screen, biochemical, fluorescence polarization, human; Platelet-activating factor acetylhydrolase 2, cytoplasmic (Homo sapiens), Q99487; inhibition, % at 3.39 µM; recombinant PAFAH2, FP-rhodamine activity probe; 0.99% of 340,000 active;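 active = inhibition above the mean over all tested compounds plus 3 SD, cut at about 30% in these data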;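 also: inhibitors block probe labeling of enzyme so polarization drops; 0% = enzyme with DMSO and 100% = wells lacking PAFAH2 protein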
pPAFAH FP inh – pPAFAH enzyme inhibitors, primary screen, biochemical, fluorescence polarization, human | recombinant pPAFAH, FP-rhodamine probe fluorescence polarization | 1.5% of 330,000 active | Platelet-activating factor acetylhydrolase (Homo sapiens), Q13093 | inhibition, % at 3.39 µM;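 active = inhibition above the mean inhibition across the screen plus 3 SD, cut at about 25% in these data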;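 also: inhibitors block binding of the rhodamine activity-based probe so polarization drops; 0% = enzyme with DMSO and 100% = wells lacking pPAFAH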
PAFAH1B3 inh – PAFAH1B3 enzyme inhibitors, primary screen, biochemical, fluorescence polarization, human; Platelet-activating factor acetylhydrolase IB subunit alpha1 (Homo sapiens), Q15102; recombinant PAFAH1B3, FP-rhodamine probe; inhibition, % at 3.39 µM; 0.28% of 340,000 active;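 active = inhibition above the screen-wide average of all tested compounds plus 3 SD, cut at about 25% in these data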;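 also: 0% = enzyme with DMSO only and 100% = wells lacking PAFAH1B3 protein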
PAFAH1B2 FP inh – PAFAH1B2 enzyme inhibitors, primary screen, biochemical, fluorescence polarization, human. AID 492953, 2010. Platelet-activating factor acetylhydrolase IB subunit alpha2 (Homo sapiens), P68402. 1.2% of 340,000 active. recombinant PAFAH1B2, FP-rhodamine activity probe. inhibition, % at 3.39 µM;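 active = inhibition above the mean of all tested compounds plus 3 SD, cut at about 24% in these data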;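 also: 0% = enzyme with DMSO and 100% = wells lacking PAFAH1B2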
The depositor's hits bear a star; . = no result shown. In the library only some 2.6% were active in any assay of this set; here they are far more common.

SMILES	PKA-R1A activ	PKA-R2B activ	PAFAH2 inh	pPAFAH FP inh	PAFAH1B3 inh	PAFAH1B2 FP inh
O=C(NCCC1=CCCCC1)C1CCCN(S(=O)(=O)c2ccccc2)C1 (stereo not drawn)	1	-11	4	9	4	27*
NS(=O)(=O)c1ccc(NC(=O)C2(c3ccccc3)CCCC2)cc1	-3	-4	0	0	10	27*
CC1CCC2(CC1)SCC(=O)N2c1ccccc1 (stereo not drawn)	-6	0	-1	8	8	27*
O=C(Cc1cccc2ccccc12)NCCc1ccccc1	-1	4	0	3	4	8
CCS(=O)(=O)c1ccc(O)c(NC(=O)COc2ccc(Br)cc2)c1	-8	-5	80*	5	3	34*
O=[N+]([O-])c1cccc(-c2nc(-c3cccs3)c(-c3cccs3)[nH]2)c1	-8	-1	-3	28*	22	6
COc1ccc(S(=O)(=O)N2CCCC2CNC(=O)C(=O)NCc2cccs2)cc1 (stereo not drawn)	-16	1	-4	5	-2	2
Cc1cc(S(=O)(=O)N2CCN(CC(=O)N(C)Cc3ccccc3)CC2)ccc1Br	1	-13	4	.	6	12
CCOC(=O)c1c(NC(=O)CSc2nnc(C)c(=O)[nH]2)sc(C)c1-c1ccc(C)cc1	-6	-2	-1	29*	-1	3
COc1ccc(S(=O)(=O)Nc2ccc3c(c2)C(=O)N([C@@H](C)CO)C[C@H](C)[C@H](CN(C)S(=O)(=O)c2ccc(F)cc2)O3)cc1	6	-3	6	17	9	39*
Cc1c(C(C)(C)O)[nH]c2cc(C(F)(F)F)ccc12	-5	-14	2	1	1	7
O=C(CSc1nc2ccccc2c(=O)[nH]1)c1ccc(O)c(O)c1	6	-6	49*	33*	18	10
Oc1ccc(C2=Nn3c(nnc3-c3ccco3)SC2)cc1O	-5	-8	49*	32*	50*	29*
COc1ccc(C(=O)N2CCN(CC(=O)N3CCOCC3)CC2)cc1	-4	0	-1	4	2	3
O=C(CSc1nccn1-c1ccc(Cl)cc1)N1CCCc2ccccc21	0	-6	-2	1	-5	25*
CS(=O)(=O)NCCCCNc1ccc(C(F)(F)F)cc1[N+](=O)[O-]	-6	3	-1	26*	5	4
CCOc1cc(/C=N/NC(N)=O)cc(Br)c1OCc1ccccc1F	9	-3	-4	6	-2	-4
O=C(COC(=O)c1cccc(Oc2ccccc2)c1)NCc1ccco1	-1	-14	36*	34*	-5	1
CCOC(=O)C1=C(CSc2nc3c(cc2C#N)CN(C)CC3)OC(N)=C(C#N)C1c1ccc(Cl)cc1 (stereo not drawn)	10	0	4	29*	9	3
CCOc1cc(N2CCOCC2)c(OCC)cc1NC(=O)COC(=O)c1c(C)noc1C	14	5	.	.	.	.
CN(C)CCNC(=O)c1nn(C)c2c1CCc1ccccc1-2	-18	-3	-1	3	-2	6
Cc1ccc(CN2CC(C(=O)Nc3nnc(SCc4c(Cl)cccc4Cl)s3)CC2=O)cc1 (stereo not drawn)	-3	4	22	17	-2	-1
N#CC(C#N)=C1NC(N)=C(C#N)C(c2ccccc2)=C1C#N	-10	-2	10	8	10	6
O=C(CCNC(=O)c1ccc(Br)cc1)NC1CCCc2ccccc21 (stereo not drawn)	-7	2	-2	3	-2	2
